Here are results for 73 molecules from PubChem BioAssay AID602342 (Broad Institute, 2012).

About 1,000 (0.29%) of roughly 340,000 compounds were called active.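 Rule for the calls: active = mean replicate activation score at least 90 and every replicate individually at or above 90; inconclusive = only one of the two criteria met; inactive = neither criterion met.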 Many of the other results were omitted from the sample, so actives are more common in it than they were.

The nature of the experiment: compounds raising miR-122 luciferase sensor output – cell-based, single point, plate reader, miR-122 inhibitor project, primary screen (AID 602342).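 Note: higher luciferase means less miR-122 activity so hits act as miR-122 inhibitors.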 The conditions noted are these: Huh7 miR-122 Renilla luciferase sensor, 48 h, hits give high values, neutral wells = 0, positive control = 100; at 16.7 µM unless noted.
For the molecule `C[C@H](CO)N1C[C@H](C)[C@H](CN(C)C(=O)NC2CCCCC2)OCCCC[C@H](C)Oc2ccc(NC(=O)Nc3ccc4c(c3)OCO4)cc2C1=O`, the activation (reporter increase) is -2.47% (inactive).

In the case of `C[C@@H]1CN([C@@H](C)CO)C(=O)Cc2cc(NC(=O)Nc3ccc(F)cc3)ccc2O[C@@H]1CN(C)C`, the activation (reporter increase) was -1.94% (inactive).

For the molecule `Cc1ccc(S(=O)(=O)Nc2ccc3ncccc3c2)cc1`, the activation (reporter increase) is 146% [at 12.5 µM] (active).

With `COCC(=O)Nc1ccc2c(c1)C(=O)N(C)[C@H]1CC[C@@H](CC(=O)NCc3cccc(F)c3)O[C@H]1CO2`, the activation (reporter increase) was 62.5% (inactive).

For `O=C(CN1CCOCC1)Nc1c(Cl)cc(Cl)cc1Cl`, the activation (reporter increase) was -6.99% [at 12.5 µM] (inactive).

For the molecule `COc1ccc(NC(=O)N(C)C[C@H]2OCCCC[C@@H](C)Oc3ccc(NC(=O)NC4CCCCC4)cc3C(=O)N([C@@H](C)CO)C[C@H]2C)cc1`, the activation (reporter increase) is -3.11% (inactive).

Take `Cn1cnc([N+](=O)[O-])c1Sc1n[nH]c(N)n1`: the activation (reporter increase) is -3.18% [at 12.5 µM] (inactive).

Take `CC(C)NC(=O)N(C)C[C@@H]1Oc2c(NC(=O)c3cnccn3)cccc2C(=O)N([C@@H](C)CO)C[C@@H]1C`: the activation (reporter increase) was 4.6% (inactive).

For the molecule `Cn1cnc([N+](=O)[O-])c1Nc1ccccc1O`, the activation (reporter increase) is 2.42% [at 12.5 µM] (inactive).

As for `CC(C)c1cc(C(=O)N/N=C/C(Br)=C/c2ccccc2)n[nH]1`, the activation (reporter increase) is 122% [at 12.5 µM] (active).

For `O=C(Oc1ccc(F)cc1)N1CCOCC1`, the activation (reporter increase) is -3.21% [at 12.5 µM] (inactive).

In the case of `C[C@H](CO)N1C[C@H](C)[C@H](CN(C)C(=O)Nc2cccc3ccccc23)OCCCC[C@H](C)Oc2ccc(NC(=O)Nc3ccc4c(c3)OCO4)cc2C1=O`, the activation (reporter increase) was 6.96% (inactive).

On to `C[C@H](CO)N1C[C@H](C)[C@H](CN(C)S(C)(=O)=O)Oc2ncc(C3=CCCCC3)cc2C1=O`, for which the activation (reporter increase) is 2.67% (inactive).

On to `COc1ccccc1C#Cc1cnc2c(c1)C(=O)N([C@@H](C)CO)C[C@H](C)[C@@H](CN(C)C(=O)CC1CC1)O2`, for which the activation (reporter increase) was -1.03% (inactive).

On to `O=C(c1ccccc1F)N1C[C@H]2[C@@H](c3ccccc31)[C@@H](CO)N2C(=O)c1ccc(F)cc1`, for which the activation (reporter increase) was 471% (active).

With `CO[C@H]1CN(C)C(=O)c2cc(NS(=O)(=O)c3ccccc3)ccc2OC[C@H](C)N(C)C[C@@H]1C`, the activation (reporter increase) is 0.654% (inactive).

On to `COc1ccc(NC(=O)N(C)C[C@H]2Oc3ccc(NS(=O)(=O)c4ccc(C)cc4)cc3C(=O)N([C@@H](C)CO)C[C@H]2C)cc1`, for which the activation (reporter increase) was 3.8% (inactive).

For the molecule `COc1ccccc1C(=O)Nc1ccccc1C(=O)Nc1ccccc1`, the activation (reporter increase) is 1.44% [at 12.5 µM] (inactive).

In the case of `CS(=O)(=O)N1[C@H](C(=O)NCc2ccncc2)[C@@H](CO)[C@@H]2Cn3c(ccc(C4=CCCCC4)c3=O)[C@@H]21`, the activation (reporter increase) was 1.3% (inactive).

Regarding `O=C1c2ccccc2C2=Nc3ccccc3SC(c3ccccc3F)C12` (stereo not drawn), the activation (reporter increase) was 162% [at 12.5 µM] (active).

With `CCCN1C[C@H](C)[C@@H](OC)CN(C)C(=O)c2ccc(NC(=O)CC)cc2OC[C@@H]1C`, the activation (reporter increase) was 4.54% (inactive).

Turning to `Cc1cc(-c2ccc(C)c(S(=O)(=O)Nc3ccc(S(N)(=O)=O)cc3)c2)on1`, the activation (reporter increase) is 5.41% [at 12.5 µM] (inactive).

Regarding `CN(C)C(=O)C[C@@H]1CC[C@H]2[C@@H](COC[C@H](O)CN2S(=O)(=O)c2ccccc2)O1`, the activation (reporter increase) is 0.2% (inactive).

As for `O=S(=O)(NCCc1ccccn1)c1cc(Cl)cc(Cl)c1O`, the activation (reporter increase) was -4.9% [at 12.5 µM] (inactive).

Take `COc1ccc(CNS(=O)(=O)c2cc3c4c(c2)CCN4C(=O)CC3)cc1`: the activation (reporter increase) was 2.78% [at 12.5 µM] (inactive).

For `O=C(C[C@@H]1C[C@@H]2c3cc(NC(=O)c4ccc5c(c4)OCO5)ccc3O[C@@H]2[C@@H](CO)O1)NCC1CC1`, the activation (reporter increase) was -4.14% (inactive).

In the case of `Cc1ccc(S(=O)(=O)NC2CCCCCC2)cc1C(N)=O`, the activation (reporter increase) was 62.2% [at 12.5 µM] (inactive).

As to `CCOc1ccccc1CNS(=O)(=O)c1cc(-c2cc(C)no2)ccc1C`, the activation (reporter increase) is 54.4% [at 12.5 µM] (inactive).

In the case of `Cc1ccc(C(=O)Nc2ccccc2-c2ccccc2)cc1S(=O)(=O)Nc1ccccc1`, the activation (reporter increase) is 94% [at 12.5 µM] (active).

Regarding `O=S(=O)(Nc1ccc(Oc2ncccn2)c(Cl)c1)c1ccc(F)cc1`, the activation (reporter increase) was 8.55% [at 12.5 µM] (inactive).

As for `Cc1cc(C(=O)CCC(=O)NNC(=O)c2ccccc2O)c(C)s1`, the activation (reporter increase) is -0.772% [at 12.5 µM] (inactive).

`CC(=O)NS(=O)(=O)c1ccc(NC(=S)NC(=O)C(C)(C)C)cc1`: the activation (reporter increase) is -3.58% [at 12.5 µM] (inactive).

With `COc1ccc(OCC(=O)NCCc2ccc(S(N)(=O)=O)cc2)cc1`, the activation (reporter increase) is -15.2% [at 12.5 µM] (inactive).

Consider `O=S(=O)(/C=C/c1ccccc1)NCCc1ccccn1`, for which the activation (reporter increase) is 73.3% [at 12.5 µM] (inactive).

For the molecule `CCN(CC)S(=O)(=O)c1cc(C(=O)Nc2ccccn2)ccc1C`, the activation (reporter increase) is -6.4% [at 12.5 µM] (inactive).

On to `NC(=O)c1cc(S(=O)(=O)NCCCc2ccco2)cs1`, for which the activation (reporter increase) is 2.02% [at 12.5 µM] (inactive).

For the molecule `CCCC(=O)Nc1ccc2c(c1)C(=O)N(C)[C@H]1CC[C@@H](CC(=O)NCc3cccc(F)c3)O[C@H]1CO2`, the activation (reporter increase) was 120% (active).

Take `COc1ccc(C)cc1S(=O)(=O)NC1CCCCC1`: the activation (reporter increase) was 375% [at 12.5 µM] (active).

Take `C[C@H]1CN([C@@H](C)CO)C(=O)c2cccc(NC(=O)Nc3ccc(F)cc3)c2O[C@H]1CN(C)S(=O)(=O)c1cn(C)cn1`: the activation (reporter increase) was 4.09% (inactive).

On to `C[C@H](CO)N1C[C@H](C)[C@@H](CN(C)Cc2ccccc2)Oc2c(NC(=O)C3CCOCC3)cccc2C1=O`, for which the activation (reporter increase) is 14.3% (inactive).

As to `Cn1cnc(S(=O)(=O)N2C[C@@H](O)COC[C@H]3O[C@@H](CC(=O)NCc4ccc(F)cc4)CC[C@@H]32)c1`, the activation (reporter increase) was 2.69% (inactive).

Turning to `COc1ccc(-c2cc(NC(C)=O)c3ncc(-c4cc(OC)c(OC)c(OC)c4)n3c2)cn1`, the activation (reporter increase) was 107% [at 12.5 µM] (active).

Regarding `COc1cc(OC)c(C(=O)Nc2ccccc2-c2ccccc2)cc1OC`, the activation (reporter increase) was 9.15% [at 12.5 µM] (inactive).

In the case of `COc1ccc(S(=O)(=O)Nc2cccc3c2O[C@H](CN(C)Cc2ccc4c(c2)OCO4)[C@H](C)CN([C@@H](C)CO)C3=O)cc1`, the activation (reporter increase) was 2.28% (inactive).

`CCCC(=O)Nc1nc2ccc(NC(=O)c3c(F)c(F)c(OC)c(F)c3F)cc2s1`: the activation (reporter increase) was 143% [at 12.5 µM] (active).

For `O=C(O)c1ccc(F)c(S(=O)(=O)Nc2ccccc2)c1`, the activation (reporter increase) is 3.15% [at 12.5 µM] (inactive).

Consider `O=C(Nc1cccc(S(=O)(=O)NC2=NCCC2)c1)c1ccc(F)cc1F`, for which the activation (reporter increase) was 0.138% [at 12.5 µM] (inactive).

Regarding `COc1ccc(F)cc1S(=O)(=O)NCC(c1ccc2c(c1)OCO2)N1CCN(C)CC1` (stereo not drawn), the activation (reporter increase) is 2.63% [at 12.5 µM] (inactive).

As to `O=C(CCc1ccc(S(=O)(=O)NC2CCCCC2)cc1)NCc1ccccc1`, the activation (reporter increase) is 101% [at 12.5 µM] (active).

As for `Cc1noc(C)c1NC(=O)N(C)C[C@H]1OCCCC[C@H](C)Oc2ccc(NC(=O)Nc3ccccc3)cc2C(=O)N([C@H](C)CO)C[C@@H]1C`, the activation (reporter increase) is -0.276% (inactive).

For `C[C@@H]1CN([C@@H](C)CO)C(=O)Cc2cc(NC(=O)C3CC3)ccc2O[C@H]1CN(C)C(=O)NC1CCCCC1`, the activation (reporter increase) was 0.966% (inactive).

As to `C[C@@H]1CN([C@@H](C)CO)C(=O)c2cc(-c3cncnc3)cnc2O[C@H]1CN(C)C(=O)c1cccc(F)c1`, the activation (reporter increase) was -0.099% (inactive).

As to `O=C(/C=C/c1ccc2c(c1)OCCO2)c1ccc(O)cc1`, the activation (reporter increase) was 7.01% [at 12.5 µM] (inactive).

With `CCS(=O)(=O)c1ccc(O)c(NC(=O)COc2ccc(Cl)cc2)c1`, the activation (reporter increase) is 2.08% [at 12.5 µM] (inactive).

As to `C[C@@H]1CCCCO[C@H](CN(C)Cc2ccccc2)[C@H](C)CN([C@H](C)CO)C(=O)c2cc(NS(=O)(=O)c3ccc(Cl)cc3)ccc2O1`, the activation (reporter increase) is -12.3% (inactive).

`Cc1ccccc1-c1cnc2c(c1)C(=O)N([C@@H](C)CO)C[C@@H](C)[C@@H](CN(C)CC1CCOCC1)O2`: the activation (reporter increase) was -4.12% (inactive).

On to `CCC(=O)N[C@H]1C=C[C@@H](CC(=O)NCC2CCCCC2)O[C@H]1CO`, for which the activation (reporter increase) was -4.01% (inactive).

As to `CN(C[C@@H]1[C@H](c2ccccc2)[C@@H](CO)N1Cc1ccccn1)S(C)(=O)=O`, the activation (reporter increase) is 0% (inactive).

On to `O=C(C[C@@H]1CC[C@H]2[C@@H](COC[C@@H](O)CN2C(=O)c2ccc3c(c2)OCO3)O1)NC1Cc2ccccc2C1`, for which the activation (reporter increase) is 5.8% (inactive).

For `Cc1ccc(S(=O)(=O)NC2CCCCCC2)cc1`, the activation (reporter increase) was 106% [at 12.5 µM] (active).

Consider `Cn1c(=O)n(C)c2cc(S(=O)(=O)Nc3ccc(F)cc3)ccc21`, for which the activation (reporter increase) is 44% [at 12.5 µM] (inactive).

For `O=C(NNC(=O)c1ccccc1O)c1ccccc1O`, the activation (reporter increase) was 530% [at 12.5 µM] (active).

For `CCC(=O)Nc1ccc2c(c1)C(=O)N(C)[C@@H]1CC[C@@H](CC(=O)NCCc3ccccc3)O[C@H]1CO2`, the activation (reporter increase) was -4.08% (inactive).

On to `CCCNc1ncnc2sc(C)c(C)c12`, for which the activation (reporter increase) is 122% [at 12.5 µM] (active).

For the molecule `COc1cc(NS(=O)(=O)c2ccc3ccccc3c2)c2ncccc2c1`, the activation (reporter increase) is 152% [at 12.5 µM] (active).

In the case of `COCCn1c(C)cc(C(=O)CSc2nc3ccccc3c(=O)n2C(C)COC)c1C` (stereo not drawn), the activation (reporter increase) is -1.04% [at 12.5 µM] (inactive).

For the molecule `O=C(c1cccnc1)N1C[C@H]2[C@@H](c3ccccc31)[C@@H](CO)N2C(=O)Nc1ccccc1F`, the activation (reporter increase) is -2.82% (inactive).

With `Cc1ccc(NS(=O)(=O)c2ccc(F)cc2)nc1`, the activation (reporter increase) is 4.41% [at 12.5 µM] (inactive).

Take `COCC(=O)Nc1ccc2c(c1)C(=O)N(C)[C@@H]1CC[C@@H](CC(=O)NCc3cccc(F)c3)O[C@@H]1CO2`: the activation (reporter increase) was 41.7% (inactive).

Turning to `O=C(C[C@@H]1CC[C@@H]2[C@H](COC[C@@H](O)CN2Cc2ccc(F)cc2)O1)NCc1ccncn1`, the activation (reporter increase) was 5.81% (inactive).

On to `CCC(=O)N1[C@@H](CO)[C@@H]2c3ccccc3N(C(=O)c3ccccc3F)C[C@@H]21`, for which the activation (reporter increase) is -12.6% (inactive).

Regarding `COc1ccc(S(=O)(=O)Nc2ccc(F)cc2)c(C)c1C`, the activation (reporter increase) was 231% [at 12.5 µM] (active).

With `COc1ccc(NC(=O)Nc2ccc3c(c2)C(=O)N([C@H](C)CO)C[C@H](C)[C@H](CN(C)S(=O)(=O)c2ccc(OC)cc2)O3)cc1`, the activation (reporter increase) is -11.1% (inactive).
